High-throughput results: PubChem, National Center for Advancing Translational Sciences (NCATS)
The list is not random: actives were taken first. Their share in the collection is about 2.1%.
Abeta yeast res = qHTS for compounds that reverse cellular toxicity of Amyloid beta (A-beta) peptide in yeast: Primary Screen | yeast expressing A-beta42, growth rescue, OD600, 48 h; response scale: 0% DMSO, 100% iron-clioquinol control | Potency, µM (doses to about 46.1 µM), most hits filed as activators | hit rate 0.063% among 410,000 | AID 1347071, 2019; also: nearly all actives have a fitted effect of over 55% in size
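Growth rescue measured by 600 nm absorbance after 48 h yeast culture at 30 C with compound. Values normalized between DMSO and an equimolar ferric chloride plus clioquinol control.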
TDP43 rescue = qHTS of TDP-43 Inhibitors; TDP-43 expressing yeast growth rescue, BacTiter-Glo, 24 h; hit rate 1.8% among 410,000; Potency, µM (titrated, usually from 46.1 µM), inactives show at the highest dose growth rescue (activation), hits mostly activators; also: % of control where 0% means no effect; nearly all actives have a fitted effect of over 50% in size
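Yeast cells expressing TDP-43 under galactose induction are exposed to compounds for 24 hr at 30 deg C. BacTiter-Glo luminescence measures growth, so protective compounds score as activators.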
aSyn yeast inh = qHTS of alpha-syn Inhibitors | Yeast expressing alpha-synuclein, growth rescue, BacTiter-Glo, 24 h | Potency, µM (titrated, usually from 46.1 µM), for inactives: top-dose growth rescue (activation), actives largely listed as activators | hit rate 0.14% among 370,000 | AID 652106, 2013; also: % of control where 0% means no effect; nearly all actives have a fitted effect of over 65% in size
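Screening used galactose-induced yeast with toxic alpha-synuclein levels, exposed to compound for 24 hr at 30 deg C. Cell growth, read with BacTiter-Glo luminescence, gave the measured signal.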
FUS suppressor = qHTS for Suppressors of FUS Proteinopathy: Primary screen using FUS-linked yeast assay; S. cerevisiae FUS-expressing, growth rescue, OD600, 24 h; Potency, µM (doses to about 76.6 µM), usual class: activators; hit rate 0.24% among 390,000; AID 1347120, 2019;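 also: plate controls were DMSO vehicle for no effect and reference control for full effect; nearly all actives have a fitted effect of over 55% in size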
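Yeast FUS proteinopathy model; galactose-induced FUS (2%), starting OD 0.005. Cpds in dilution series, 24hr, 30C, 99% humidity. Abs 600 nm growth. Pos ctrl CP55940 (top 92uM final); neg ctrl DMSO.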
Numbers without * were called inactive. Calls follow the shape of the dose curve; as a rule, active = well fitted curve in the direction sought with a large enough effect; inconclusive = small, poorly fitted or top-dose-only effect, or another doubt; inactive = no such curve, though single readings can be large; an effect the other way counts as inactive or inconclusive. Potency is read from the fitted curve at half-maximal effect.

Results for Cc1nn(-c2ccc(N3CCCCC3)nn2)c(C)c1CCC(=O)NCc1ccccc1 ?
Abeta yeast res: inactive; TDP43 rescue: -0.3%; FUS suppressor: inactive

Results for O=C(NC1CC1)C1=C[C@@H](c2csc3ccccc23)C[C@@H](OCc2ccc(CO)cc2)O1 ?
Abeta yeast res: inactive; TDP43 rescue: 14.1µM*; aSyn yeast inh: 28.8%; FUS suppressor: inconclusive

How did O=C(Nc1nnc(C2CC2)o1)c1ccc(S(=O)(=O)N2CCc3ccccc3C2)cc1 do in these assays?
Abeta yeast res: inactive; TDP43 rescue: 15.8µM*; aSyn yeast inh: 17.8µM*; FUS suppressor: inactive

How did CCC(=O)N1CCN(c2ccc(NC(=O)c3ccc4c(c3)OCCO4)cc2)CC1 do in these assays?
Abeta yeast res: inactive; TDP43 rescue: -23.9%; aSyn yeast inh: -4.8%; FUS suppressor: inactive

How did Fc1ccccc1NC(=S)NCCc1cccc(Cl)c1 do in these assays?
Abeta yeast res: 22.4µM*; TDP43 rescue: inconclusive; aSyn yeast inh: -0.6%; FUS suppressor: inactive

What do the screens show for `CCCCc1ccc2nc(NC(=O)c3ccc(Br)o3)sc2c1`?
FUS suppressor: inactive

What do the screens show for `COc1cccc(C(=O)NCCSCc2c(F)cccc2Cl)c1`?
Abeta yeast res: inactive; TDP43 rescue: 11.2µM*; aSyn yeast inh: 12.5%; FUS suppressor: inactive

How did Fc1ccc(CNc2cc(-c3ccccc3)nc3nncn23)cc1 do in these assays?
Abeta yeast res: inactive; TDP43 rescue: 17.8µM*; FUS suppressor: inconclusive

Results for CCOc1ccccc1/C=C/c1onc(C)c1S(=O)(=O)N1CCC(C(=O)N2CCCCC2)CC1 ?
Abeta yeast res: inactive; TDP43 rescue: 5.3%; FUS suppressor: inactive

How did CCOc1ccc(Nc2c(S(=O)(=O)c3ccccc3)cnc3ccc(CC)cc23)cc1 do in these assays?
Abeta yeast res: inactive; TDP43 rescue: 0.0%; FUS suppressor: inactive

What do the screens show for `CCOCc1nnc(NC(=O)c2cc(Cl)ccc2OC)s1`?
Abeta yeast res: inactive; TDP43 rescue: 12.6µM*; aSyn yeast inh: 11.4%; FUS suppressor: inactive

What do the screens show for `O=C(COc1ccccc1F)N1CCc2ccccc2C1`?
Abeta yeast res: inactive; TDP43 rescue: inconclusive; aSyn yeast inh: 5.1%; FUS suppressor: inactive

What do the screens show for `O=C(N=c1ccn(-c2nc3ccccc3nc2NS(=O)(=O)c2ccccc2)cc1)c1ccccc1Cl`?
TDP43 rescue: 7.0%; aSyn yeast inh: -0.6%; FUS suppressor: 25.1µM*

How did COc1ccccc1NC(=O)CSc1nc2c(oc3ccccc32)c(=O)n1Cc1ccco1 do in these assays?
Abeta yeast res: inactive; TDP43 rescue: 21.1%; FUS suppressor: inactive

How did CCN(CC)C(=O)C1CCN(S(=O)(=O)c2c(C)noc2/C=C/c2cccc(C)c2)CC1 do in these assays?
Abeta yeast res: inactive; TDP43 rescue: 0.0%; aSyn yeast inh: 0.9%; FUS suppressor: 20µM*

How did O=c1cc(N2CCN(c3cccc(C(F)(F)F)c3)CC2)[nH]c(=O)n1C1CCCCC1 do in these assays?
FUS suppressor: inactive

What do the screens show for `COc1ccc(-c2nc3c(=O)n(C)c(=O)nc-3n(C)n2)cc1`?
aSyn yeast inh: -84.9%

How did Cc1nnc(N2C(=O)c3cccc4c([N+](=O)[O-])ccc(c34)C2=O)s1 do in these assays?
Abeta yeast res: inactive; TDP43 rescue: 12.6µM*; aSyn yeast inh: -2.4%; FUS suppressor: inactive

What do the screens show for `O=C(Nc1nc(-c2ccccc2)cs1)C1COc2ccccc2O1` (configuration not stated)?
Abeta yeast res: inactive; TDP43 rescue: 11.2µM*; aSyn yeast inh: -12.2%; FUS suppressor: inactive

What do the screens show for `Cn1cnc([N+](=O)[O-])c1S(=O)(=O)c1ccc(Cl)cc1`?
Abeta yeast res: inactive; TDP43 rescue: 14.1µM*; aSyn yeast inh: -0.5%; FUS suppressor: inactive

Results for O=C(Cc1ccccc1F)Nc1nc(-c2ccc(F)cc2)cs1 ?
Abeta yeast res: inactive; TDP43 rescue: 12.6µM*; aSyn yeast inh: -6.6%; FUS suppressor: inactive

Results for O=C(NCCSc1c[nH]c2ccccc12)c1ccccc1Cl ?
Abeta yeast res: inactive; TDP43 rescue: 35.5µM*; FUS suppressor: inactive
